We go through 40 molecules from PubChem BioAssay (Tox21).

Each structure is given as a SMILES string. Records with an inconclusive call do not appear. Entries that show only a call come without a potency. Some structures have more than one record in an assay (separate samples or runs), and their calls can disagree. The source made the active and inactive calls. Calls follow the shape of the dose curve; as a rule, active = well fitted cell-killing curve with a large enough effect in the repeat runs (not every such curve was filed as active); inconclusive = weak or mixed curves, or effect the other way; inactive = no such curve, though single readings can be large or run the other way.
Potency is read from the fitted curve at half-maximal effect.

A short description of this assay: qHTS assay to identify small molecule antagonists of the estrogen related receptor signaling pathway with the pleiotropic PPARgamma coactivator (PGC) from Tox21 10K library - cell viability counter screen (AID 1224840). Also: nearly all actives have a fitted effect of over 40% in size. The note with it: PGC/ERR reporter cells viability, CellTiter-Fluor, 17.5 h; series mostly up to 92.4 µM. An excerpt: National Center for Advancing Translational Sciences [NCATS]
NIH Chemical Genomics Center [NCGC]
U.S. Environmental Protection Agency [EPA]
National Institutes of Environmental Health Sciences [NIEHS]
National Toxicology Program [NTP]
U.S. Food and Drug Administration [FDA]
Estrogen related receptors (ERRs), the first orphan nuclear receptors discovered, play an important role in the control of cellular energy metabolism. ERRs are required for high-energy production in response to the environmental challenges. The pleiotropic PPARgamma coactivator (PGC) is a major partner of ERR and a key regulator in energy homeostasis. Together they have been implicated in the etiology of metabolic disorders such as Type 2 diabetes and metabolic syndrome. ERR-alpha was also identified as an adverse marker for breast cancer progression; ERR-alpha-positive tumors have a poor prognosis. To screen and to identify environmental compounds that perturb the ERR and PGC/ERR signaling pathways could provide valuable information for potential therapeutic or preventive measures in the treatment of metabolic disease. To differentiate true PGC/ERR antagonists or agonist from cytotoxic substances, the assay is multiplexed with cell viability assay.
Tox21 Assay Protocol Summary:
The PGC/ERR cells were dispensed at 2,000 cells/5 ul/well in 1536-well white plates using a Multidrop dispenser. After the assay plates were incubated at a 37 C/5% CO2 incubator for 6 hours, 23 nL of compounds dissolved in DMSO, positive and negative controls or DMSO only was transferred to the assay plate by a pin tool. The plates were incubated at 37 C for 17.5 hours. 1 ul/well of CellTiter-Fluor reagent was added into the assay plates using a Flying Reagent Dispenser. After 30-minute incubation at 37 C/5% CO2, the fluorescence intensity in the plates was measured using a ViewLux plate reader.
For orientation: qHTS replaces the single test concentration by a dilution series.
`CN1C(=O)CCS(=O)(=O)C1c1ccc(Cl)cc1` (stereo not given): the Potency entry was “inactive”.
On to `Sc1ccccc1`, for which the Potency result was “inactive”.
Next, `COP(=S)(OC)SCN1C(=O)c2ccccc2C1=O`: “inactive”.
Consider `CNc1cnn(-c2cccc(C(F)(F)F)c2)c(=O)c1Cl`, for which the Potency entry was “inactive”.
As to `CCCOC(=O)c1ccccc1C(=O)OCCC`, the Potency result was “inactive”.
As for `O=C(O)C1C(C(=O)O)C2(Cl)C(Cl)=C(Cl)C1(Cl)C2(Cl)Cl` (stereo not given), the Potency result is “inactive”.
On to `O=C/C=C/c1ccccc1`, for which the Potency result is “inactive”.
`CNC(=O)O/N=C/C(C)(C)S(C)(=O)=O`: the Potency result was “inactive”.
`Cc1cc(Cl)ccc1OC(C)C(=O)O` (stereo not given): the Potency result was “inactive”.
As to `CC(=O)C1CCOC1=O` (stereo not given), the Potency result is “inactive”.
Next, `C=C(C)C(=O)OCC(CC)CCCC` (stereo not given): 39.3 µM (active) and inactive.
Regarding `O=C(O)CCCc1ccc(N(CCCl)CCCl)cc1`, the Potency entry is “inactive”.
Consider `OCc1ccco1`, for which the Potency entry is “inactive”.
With `Nc1ccc(N)cc1`, the Potency result was “inactive”.
As for `C=CC(=O)OCC(CC)CCCC` (stereo not given), the Potency entry is “inactive”.
As for `CCOC(=O)CC(SP(=O)(OC)OC)C(=O)OCC` (stereo not given), the Potency entry is “inactive”.
With `COS(=O)(=O)OC`, the Potency entry was “inactive”.
In the case of `C/C=C/c1ccc2c(c1)OCO2`, the Potency entry is “inactive”.
Regarding `Cc1cccc(N)c1C`, the Potency entry was “inactive”.
As for `[N-]=[N+]=CC(=O)OC[C@H](N)C(=O)O`, the Potency result was “inactive”.
Next, `NNc1ccccc1`: “inactive”; `ClC(Cl)c1ccccc1`: “inactive”.
In the case of `COC(C)(C)CCCC(C)C/C=C/C(C)=C/C(=O)OC(C)C` (stereo not given), the Potency result is “inactive”.
With `C[C@]12CC[C@H](O)CC1=CC[C@@H]1[C@@H]2CC[C@]2(C)C(=O)CC[C@@H]12`, the Potency result is “inactive”.
Take `FC(F)(F)c1ccc(Cl)cc1`: the Potency entry is “inactive”.
Regarding `N#Cc1cccc(C#N)c1`, the Potency result is “inactive”.
For `CN(C)C(=O)C(c1ccccc1)c1ccccc1`, the Potency result is “inactive”.
As for `Oc1ccc(Cl)cc1`, the Potency result is “inactive”.
For `O=C(O)COc1ccccc1`, the Potency entry was “inactive”.
`CC(C)CCCCCCOC(=O)c1ccccc1C(=O)OCCCCCCC(C)C`: the Potency result is “inactive”.
Take `C=CCN=C=S`: the Potency entry is “inactive”.
Turning to `Nc1ccc([As](=O)(O)O)cc1`, the Potency entry is “inactive”.
As for `CCOc1ccc(N)cc1`, the Potency entry was “inactive”.
As to `OC[C@@H](O)[C@H]1O[C@@H]2O[C@H](C(Cl)(Cl)Cl)O[C@@H]2[C@H]1O`, the Potency result is “inactive”.
As to `CC[N+](=O)[O-]`, the Potency result is “inactive”.
As to `O=C(O)C(Br)Br`, the Potency result was “inactive”.
As to `CCNc1nc(Cl)nc(NC(C)C)n1`, the Potency entry is “inactive”.
Consider `COc1nc(NC(C)C)nc(NC(C)C)n1`, for which the Potency entry is “inactive”.
On to `Cc1ccccc1N`, for which the Potency result was “inactive”.
As for `CNC(=O)O/N=C/C(C)(C)S(C)=O` (stereo not given), the Potency result was “inactive”.
